The list is not random: actives were taken first. Their share in the collection is about 6.9%.
MPTP inh = inhibitors of mitochondrial permeability transition pore; isolated mouse mitochondria, Ca2+ swelling absorbance, 30 min; actives 1.4% (n = 360,000); AID 602449; inhibition, % at 10 µM;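 active = inhibition of 50% or more, scaled per plate between neutral and stimulator controls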;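 note: 0% = DMSO wells given calcium and 100% = 1 mM EGTA wells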
Beta cell apopt = beta cell apoptosis inhibition. INS-1E cytokine-induced death, ATP luminescence, 48 h; percent of positive-control rescue, neutral wells zero. protection from apoptosis, % (concentration not given with the values). actives 0.8% (n = 300,000);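 active = Every replicate reaches about 75%, or at least half do and their mean reaches it too, limit read from the data; inconclusive = At least half of replicates reach the limit but their mean does not; inactive = Under half of replicates reach the limit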;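 note: 0% = cytokine-treated negative control wells and 100% = positive control rescue; higher means more ATP so stronger rescue from cytokine killing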
NR3A LBD binder = modulators (binders) of human NR3A ligand-binding domain. NR3A LBD differential scanning fluorimetry, Tm shift; 0% = protein alone, 100% = glycine-bound protein. Tm shift relative to glycine control, % at 25 µM. actives 2.5% (n = 340,000). AID 1259313;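 active = melting temperature shift of at least 10% of the positive control shift, at one fixed dose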
SKKanGAS inh = blocks kanamycin growth of S. pyogenes SKKanGAS strain | BacTiter-Glo, 6 h | inhibition, % at 7.5 µM | actives 1.3% (n = 300,000) | AID 1662;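 active = mean replicate score, as percent of positive control median, at least 50; inconclusive = mean below 50 but one replicate at or above 50; inactive = mean and every replicate below 50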;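 note: strain carries kanamycin resistance gene driven by streptokinase promoter and grows in 40 µg/ml kanamycin; loss of luminescence reflects streptokinase promoter inhibition or plain growth inhibition; 0% = median of DMSO wells and 100% = positive control at its reference dose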
CSC inhib = blocks cancer stem cells | cancer stem cell-like cells viability, luminescence | inhibition, % at 7.5 µM | actives 1.1% (n = 300,000) | AID 2717; in the data active = inhibition above about 75%; inconclusive = no clear call, values can overlap the other calls; tested in HMLE shEcad cells
Mdm2 MdmX PPI = disrupts the human Mdm2-MdmX interaction. O15151+Q00987. SaOS-2 split-luciferase Mdm2/MdmX complementation, luminescence. inhibition, % at 8 µM. actives 3% (n = 330,000). AID 485346;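 active = inhibition of at least 50% at 8 µM in the primary screen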
Target sequence (O15151 whole entry, looked up): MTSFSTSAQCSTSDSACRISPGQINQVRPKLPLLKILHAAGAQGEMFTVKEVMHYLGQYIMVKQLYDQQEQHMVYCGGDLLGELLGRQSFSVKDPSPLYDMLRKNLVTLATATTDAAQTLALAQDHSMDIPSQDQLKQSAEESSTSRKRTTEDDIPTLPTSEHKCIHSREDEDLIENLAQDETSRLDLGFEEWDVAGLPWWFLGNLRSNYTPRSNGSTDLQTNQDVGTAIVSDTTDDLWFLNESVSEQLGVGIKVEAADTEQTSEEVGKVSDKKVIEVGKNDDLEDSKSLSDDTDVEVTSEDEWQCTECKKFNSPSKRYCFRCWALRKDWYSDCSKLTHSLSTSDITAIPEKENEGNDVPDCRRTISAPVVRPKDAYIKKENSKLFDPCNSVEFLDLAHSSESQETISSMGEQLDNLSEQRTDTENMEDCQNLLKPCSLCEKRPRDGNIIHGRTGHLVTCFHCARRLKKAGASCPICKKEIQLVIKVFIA
Target sequence (Q00987 whole entry, looked up): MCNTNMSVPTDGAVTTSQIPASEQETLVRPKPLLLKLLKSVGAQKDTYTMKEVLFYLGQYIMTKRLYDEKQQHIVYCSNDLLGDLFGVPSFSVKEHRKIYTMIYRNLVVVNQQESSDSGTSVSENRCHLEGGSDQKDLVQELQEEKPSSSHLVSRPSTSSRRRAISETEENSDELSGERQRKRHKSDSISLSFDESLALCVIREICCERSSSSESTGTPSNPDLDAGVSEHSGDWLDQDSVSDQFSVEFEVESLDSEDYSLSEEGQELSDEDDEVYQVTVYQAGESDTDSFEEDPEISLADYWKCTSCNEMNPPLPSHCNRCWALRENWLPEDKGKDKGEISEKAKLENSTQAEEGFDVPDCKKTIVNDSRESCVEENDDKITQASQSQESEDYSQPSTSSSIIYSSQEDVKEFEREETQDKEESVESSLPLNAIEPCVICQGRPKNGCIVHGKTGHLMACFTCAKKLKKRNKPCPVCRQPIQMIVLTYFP
MPTP counter = mitochondrial membrane potential, counter-screen; shares compounds with MPTP inh; isolated mitochondria, Rhodamine 123 fluorescence; inhibition, % at 10 µM; actives 78% (n = 5,000); AID 624504; in the data active = inhibition above about 22%;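 note: 0% = DMSO vehicle and 100% = positive control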
MPTP abs DR = MPTP inhibition, dose response swelling confirmation; shares compounds with MPTP inh; isolated mitochondria swelling, absorbance; IC50, µM; actives 58% (n = 780); AID 651561; in the data active = IC50 below about 20 µM
MPTP cs DR = counter-screen for mitochondrial permeability transition pore inhibitors, dose response. IC50, µM. AID 651564. actives 49% (n = 780). isolated mitochondria counterscreen, fluorescence read-out. shares compounds with MPTP inh; in the data active = IC50 below about 80 µM
Active calls of the source: *; i = inactive; ? = inconclusive; / = no result shown.

SMILES	MPTP inh	Beta cell apopt	NR3A LBD binder	SKKanGAS inh	CSC inhib	Mdm2 MdmX PPI	MPTP counter	others
C=CCNc1nc(C(F)(F)F)nc2c1nnn2Cc1ccccc1Cl	0	13	-3	10	-5	19	/
CCN1C(=O)[C@H]2[C@@H](c3ccc(C)cc3)N3C(=O)N(c4cccc(C)c4)C(=O)[C@@]3(Cc3ccccc3)[C@H]2C1=O	4	1	-2	-1	-4	7	/
COc1ccc(-c2cc(C(F)(F)F)nc(SCCC(=O)NCc3ccccc3)n2)cc1	60*	9	-2	-3	-5	6	2	MPTP abs DR=>100;MPTP cs DR=>80
Cc1ccccc1OCCC(=O)Nc1cccc(S(=O)(=O)Nc2ccccc2Cl)c1	77*	0	15*	11	0	22	75*
O=C(CSCc1ccccc1)NNC(=S)Nc1cccc(Cl)c1Cl	92*	-2	3	9	22	-8	103*
Cc1ccc(-c2cc(C(=O)NCc3ccc4c(c3)OCO4)[nH]n2)c(O)c1C	61*	-5	8	13	16	-17	71*
O=C(Nc1ccc(Cc2ccncc2)cc1)c1cccc([N+](=O)[O-])c1	18	-3	-2	-5	45	19	/
CC(C)(C)C(=O)Nc1ccc(Sc2ccc([N+](=O)[O-])cc2)cc1	96*	1	-3	-14	-21	2	93*
O=C(CN1CCN(Cc2ccc(Cl)cc2)CC1)N1CCc2ccccc21	-1	-3	1	-2	22	-2	/
Cc1cc(C)n(-c2nc(-c3ccc(Cl)c(Cl)c3)cs2)n1	60*	-1	1	8	14	-29	1	MPTP abs DR=>100;MPTP cs DR=>80
Cc1ccc(NC(=O)COc2ccccc2C(=O)Nc2ccccc2)cc1Cl	0	5	-17	16	9	-20	/
Cc1cc(OCC(=O)Nc2ccncc2)ccc1Br	59*	-4	0	-8	32	11	111*
CCN1CCN(c2nc(N)c([N+](=O)[O-])c(Nc3ccc(C)c(C)c3)n2)CC1	81*	8	1	1	-3	44	-2	MPTP abs DR=i;MPTP cs DR=77*
CCCN(CCC)S(=O)(=O)c1ccc(C(=O)Nc2nnc(CSC)o2)cc1	-2	6	-17	28	37	31	/
O=C1c2cccc3cc([N+](=O)[O-])cc(c23)C(=O)N1c1nncs1	1	1	2	2	1	17	/
CCOc1ccc2nc(N3C(=O)/C(=C/c4ccccc4)NC3=S)sc2c1	84*	15	-2	100*	/	-43	15
CSc1ccccc1NC(=O)CN(C)C(=O)C(C)SCc1nc2sc(C)c(C)c2c(=O)[nH]1 (centres undefined)	-1	/	2	/	/	/	/
O=S(=O)(c1ccc(NC(=S)Nc2ccc(OC(F)F)cc2)cc1)N1CCOCC1	98*	1	26*	-4	2	4	90*
Cc1ccc(Cl)cc1NC(=S)NCCCSC1CCCCC1	99*	11	1	7	25	19	91*
O=C(c1ccccc1SCc1ccccc1)N1CCCCCC1	2	3	-7	5	-11	16	/
Clc1ccc2[nH]cc(-c3nnnn3-c3ccc4ccccc4c3)c2c1	84*	31	29*	37	15	31	77*
C/C(=N/NC(=O)c1cc2ccccc2cc1O)C1C(=O)c2ccccc2C1=O	86*	6	9	83*	48	-3	17
CCOc1ccc(NS(=O)(=O)c2ccc(NS(C)(=O)=O)cc2)cc1	-6	-2	0	-4	-2	0	/
CC(=O)c1ccc(NC(=S)NC(C)c2ccc(Cl)cc2Cl)cc1 (centres undefined)	95*	?	22*	22	30	30	69*
Cc1ccc(Cn2c(N)nc3ccccc32)cc1	55*	9	-2	-2	-12	14	21*
SMILES	MPTP inh	Beta cell apopt	NR3A LBD binder	SKKanGAS inh	CSC inhib	Mdm2 MdmX PPI	MPTP counter	others
Cc1nc([N+](=O)[O-])c(C(=O)OCc2ccccc2C#N)n1C	-2	-4	0	4	-6	-4	/
COc1cc(/C=C(\C#N)C(=O)N2CCOCC2)ccc1OCc1ccccc1	0	-2	-2	16	-2	-32	/
CN1C[C@H]2CON(C)[C@H]2C[C@H]1c1cccc(N2CCOCC2)c1	0	/	1	/	/	/	/
COc1ccccc1/C=N/NC(=O)c1cc2c(ccc3ccccc32)o1	0	2	-1	-4	/	8	/
COc1ccc(C=NNc2ccc([N+](=O)[O-])cc2S(=O)(=O)Nc2ccccc2C(=O)O)cc1OC	60*	4	31*	/	33	-10	37*
N#CCCN(C(=O)COC(=O)c1cc2ccccc2oc1=O)c1ccccc1	-1	/	-1	/	/	-4	/
Nc1c(C(=O)NCc2ccccc2)c2nc3ccccc3nc2n1CCCN1CCOCC1	-2	7	-4	8	31	17	/
COc1ccc(NS(=O)(=O)c2ccc3c(c2)Cc2ccccc2-3)cn1	84*	3	-3	-1	15	28	87*
N#C/C(=C\c1ccco1)c1nc2ccccc2s1	10	3	-4	-6	2	-189	/
COc1ccc(C(=O)Nc2ccc(S(=O)(=O)Nc3nccc(C)n3)cc2)cc1	0	-4	1	6	-18	21	/
Cc1c(CC(=O)O)c(=O)oc2c(C)c(OCc3c(F)cccc3Cl)ccc12	0	-9	3	8	-15	17	/
S=C(Nc1ccc(Cc2ccncc2)cc1)Nc1cccc(Cl)c1	93*	-5	0	2	56	5	81*
CC(Cc1cccs1)NC(=S)Nc1ccc(Cl)cc1 (centres undefined)	83*	5	5	-3	11	2	95*
CC(CN(C)C)CN1c2ccccc2Sc2ccccc21 (centres undefined)	77*	/	1	/	7	40	-11	MPTP abs DR=7.1*;MPTP cs DR=>80
Cn1ccnc1C1CCCCN1Cc1nc(-c2ccc(Cl)cc2)no1 (centres undefined)	-1	5	1	-8	-2	-3	/
Cc1ccc(S(=O)(=O)NCC(=O)N(CC(=O)NCC2CCCO2)Cc2ccco2)cc1 (centres undefined)	-1	-4	-1	-7	-8	3	/
CSCCC(C(=O)NC1CCCC1)n1c(-c2ccncc2)nc2ccccc21 (centres undefined)	-3	/	/	/	/	/	/
CS(=O)(=O)c1ccc(-c2cc(Br)sc2-c2ccc(F)cc2)cc1	/	17	/	8	22	-7	/
CCOc1ccc2nc(N3C(=O)C(O)=C(C(=O)c4ccco4)C3c3ccco3)sc2c1 (centres undefined)	-1	12	-1	/	16	-15	/

Screens: PubChem, several laboratories
